# Assay results published in PubChem BioAssay AID686979 (National Center for Advancing Translational Sciences (NCATS), 2013).
# The campaign covered roughly 420,000 compounds. About 50,000 (12%) were called active. Inconclusive results (about 26%) are left out. The sample holds actives, similar compounds and a random draw of the others, so the mix is not that of the screen. Values without a mark were called inactive. The call rests on the fitted dose curve; in most records, active means well fitted inhibition curve with a large enough effect; inconclusive means small, poorly fitted or top-dose-only effect; inactive means flat fitted curve, though single readings scatter.
# Test: qHTS for Inhibitors of human tyrosyl-DNA phosphodiesterase 1 (TDP1): qHTS in cells in presence of CPT; further: nearly all actives have a fitted effect of over 55% in size
# Conditions: chicken DT40 Tdp1-/-;hTDP1 cells + 20 nM CPT, ATP luminescence, 48 h; series mostly up to 46.2 µM; activity change, negative = growth inhibition: at the top concentration
# In short: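 Chicken DT40 Tdp1-/- cells stably complemented with human TDP1 were seeded at 400 cells/well in medium containing 20 nM camptothecin, exposed to pin-transferred compounds, and grown at 37 °C for at least 48 hr. Viability was read as ATP luminescence.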
# On the % scale 0 is the no-effect control and ±100 the full control effect; potency means the concentration at half of the fitted maximal effect.
Compound,"activity change, negative = growth inhibition",Potency
CCCCN1C(=O)/C(=C(/C#N)C(N)=O)c2ccccc21,-25.4% (inactive),–
CCCc1cc(C(=O)Nc2ccc(C(=O)OC)cc2)cs1,-16.7% (inactive),–
COc1ccc(C(=O)NCC[N+](C)(C)C)cc1,2.69% (inactive),–
O=C(c1ccco1)N1CCN(C(=O)c2cc(-c3ccccc3F)no2)CC1,-22.9% (inactive),–
COc1ccc(NC(=O)CCCN2C(=O)CCn3nc(-c4cn(C)c5ccccc45)cc32)cc1OC,–,18.4 µM (active)
Cc1ccc(S(=O)(=O)N(CC(O)CN2C(=O)NC(C)(C)C2=O)c2cccc([N+](=O)[O-])c2)cc1 (stereo not given),-5.2% (inactive),–
Cc1cc2c(cc1S(=O)(=O)CCC(=O)NCc1ccccc1)OCC(=O)N2,5.34% (inactive),–
CCC(C)N(C(=O)Cn1nc(C)c([N+](=O)[O-])c1C)C1CCS(=O)(=O)C1 (stereo not given),4.68% (inactive),–
COc1cccc(-c2cnc(C(O)c3ccccc3OC)[nH]2)c1 (stereo not given),-15.6% (inactive),–
O=C(Nc1cccc(Cl)c1N1CCOCC1)c1cccnc1,-20.9% (inactive),–
COc1ccc(CCn2c(=N)c(C(=O)NCC3CCCO3)cc3c(=O)n4cccc(C)c4nc32)cc1OC (stereo not given),–,5.17 µM (active)
Cn1cc(/C=C/C(=O)N2CCCC(C(=O)c3ccc(C(F)(F)F)cc3)C2)cn1 (stereo not given),8.27% (inactive),–
COC(=O)COc1cccc2c(=O)n(CC(=O)NCc3ccccc3)ccc12,–,1.84 µM (active)
Cn1c(=O)c2sccc2n(Cc2ccc(Br)cc2)c1=O,4.25% (inactive),–
Cc1noc(C)c1C(=O)N1CCOCC1,-8.25% (inactive),–
CCc1ccc(N2CC(C(=O)N3CCCCCC3)CC2=O)cc1 (stereo not given),2.2% (inactive),–
CCCCCNC(=O)C1c2ccccc2Oc2ccccc21,-6.61% (inactive),–
CC(OC(=O)CN1C(=O)COc2ccccc21)C(=O)NCc1ccc(F)cc1 (stereo not given),-15.2% (inactive),–
CC(C)[C@@H](NC(=O)OC(C)(C)C)C(=O)NCC1CCC(C(=O)N[C@@H](Cc2ccccc2)C(=O)O)CC1 (stereo not given in full),5.99% (inactive),–
Cc1cc(-c2ccnc(-n3ncc(C(=O)NCCc4ccncc4)c3C)n2)c(C)s1,-1.95% [at 9.04 µM],–
C[n+]1ccc(C(=O)NCc2ccccc2)cc1,2.67% (inactive),–
CCc1c(C)nc2cc(C)[nH]n2c1=O,-3.18% (inactive),–
CCN(CC)c1ccc(C(=O)N/N=C/c2ccc(N3CCOCC3)cc2)cc1,1.61% (inactive),–
CCOC(=O)C1CCCN(C(=O)c2ccc(CS(=O)(=O)c3ccc(Br)cc3)o2)C1 (stereo not given),-16.8% (inactive),–
Cc1ccc(S(=O)(=O)Oc2ccc(/C=N/NC(=O)c3c(Cl)cnn3C)cc2)cc1,-25% (inactive),–

Compound,"activity change, negative = growth inhibition",Potency
CNC1(c2nnnn2-c2c(C)cccc2C)CCOC(C)(C)C1 (stereo not given),-0.779% (inactive),–
O=C(COc1ccccc1)OCc1cc(=O)n2nc(-c3cccs3)sc2n1,-2.16% (inactive),–
COc1cc(CCC(=O)N2CCN(c3ccccc3Cl)CC2)cc(OC)c1OC,–,11.6 µM (active)
CCn1c(C)c(C)c2cc(C(=O)NCCc3cc(OC)ccc3OC)ccc21,–,20.6 µM (active)
COc1ccc(N(C)C(=O)C2CCN(S(=O)(=O)c3cc(Br)cc4c3N(C(C)=O)CC4)CC2)cc1,-3.73% (inactive),–
CC[C@]1(O)CC2CN(CCc3c([nH]c4ccccc34)[C@@](C(=O)OC)(c3cc4c(cc3OC)N(C=O)[C@H]3[C@@](O)(C(=O)OC)[C@H](OC(C)=O)[C@]5(CC)C=CCN6CC[C@]43[C@@H]65)C2)C1 (stereo not given in full),–,0.146 µM (active)
Cc1ccc(C(=O)Nc2ccc(OCc3cc(=O)n4c(C)csc4n3)cc2)cc1,0.415% (inactive),–
Cc1ccc(C(=O)Nc2ccc3c(c2)OCCO3)cc1S(=O)(=O)N1CCOCC1,-6.96% (inactive),–
Cc1cccc(NC(=S)NC(=O)c2ccc(Br)o2)c1,0.885% (inactive),–
NS(=O)(=O)c1ccc(N=Cc2ccc(Br)s2)cc1,-6.56% (inactive),–
CCCc1nc2ccccc2c(=O)n1/N=C/c1ccc(O)c(O)c1,–,11.6 µM (active)
Fc1ccc(-n2c(Cc3ccccc3)nnc2SCc2nc(-c3ccc(Cl)cc3)no2)cc1,–,13 µM (active)
C#CCOCCOCCOCCNc1nc(N2CCN(C(=O)CCCCCCCCCCNC(=O)[C@H]([C@@H](C)CC)n3cc(CCCCN=C(N)N)nn3)CC2)nc(N2CCN(C(=O)CCCCCCCCCCNC(=O)[C@H](CO)n3cc(CCCSC)nn3)CC2)n1,–,9.2 µM (active)
CCC(=O)c1c[nH]c(C(=O)NCC2CCCO2)c1 (stereo not given),-0.0051% (inactive),–
COc1ccccc1N1CCC(N2CCN(CC(C)(C)C)C(CCO)C2)CC1 (stereo not given),-28.9% (inactive),–
COC(=O)c1ccc(CNC(=O)C2CCC(=O)N(Cc3ccccn3)C2)cc1 (stereo not given),-14.2% (inactive),–
Cc1ccccc1-n1cc(CNC(=O)C2CCC(=O)N(C3CC3)C2)cn1 (stereo not given),-20.8% (inactive),–
Cc1ccc(S(=O)(=O)Oc2ccc(/C=N/NC(=O)c3ccncc3)cc2)cc1,-2.8% (inactive),–
CCN(CC)S(=O)(=O)c1ccc(N2CCOCC2)c(NC(=O)C2COc3ccccc3O2)c1 (stereo not given),–,18.4 µM (active)
CSC1=NN(c2ccccc2)CN(c2ccccc2)N1C,7.18% (inactive),–
CS(=O)(=O)Nc1ccccc1C(=O)OCC(=O)NC1CC1,-21.4% (inactive),–
COc1ccccc1CNC(=O)COn1nnc2ccc(S(=O)(=O)N3CCOCC3)cc21,-23.6% (inactive),–
O=C(CCN1C(=O)C2C3CCC(C3)C2C1=O)Nc1ccc(Cl)cc1Cl (stereo not given),1.93% (inactive),–
CCOC(=O)c1sc2nc(C)nc(Nc3ccc(OC)c(OC)c3)c2c1C,-5.47% (inactive),–
O=C(N/N=C/c1cccc(OC(=O)c2ccc([N+](=O)[O-])cc2)c1)c1cccnc1,10.5% (inactive),–
